Values without a mark were called inactive. Activity calls are given as the source filed them. Cut-off read from the data, not from the text of the source: active = inhibition above about 33%; inactive = the rest.
Assay: VP16 transactivation reporter inhibitors, counter-screen for LRH-1 inverse agonist project, cell-based, luminescence, high throughput (AID 651615)
Settings: Gal4-VP16 luciferase reporter cells, at 3.6 µM, hits give high values

Compound	inhibition
Cc1c(C)c2ccc(OCC(=O)N3CCN(C(=O)C4COc5ccccc5O4)CC3)cc2oc1=O (stereo not given)	-17.1%
Cc1ccc(C)c(NC(=O)CSc2nnc(-c3ccccc3)n2N)c1	-20.5%
CC[C@H](CO)Nc1nc(Nc2cccc(Cl)c2)c2ncn(C(C)C)c2n1	35.9% (active)
NC(=S)N/N=C/c1ccc(-n2nncc2-c2ccc(Cl)cc2)cc1	6.68%
COC(=O)CC1(C(=O)OC)Oc2ccc(Br)cc2C(=O)N1c1cc(Cl)c(Cl)cc1Cl (stereo not given)	20.2%
CCCC(=O)Nc1sc2c(c1C(=O)Nc1ccccn1)CCCC2	5.28%
Cc1c(Cl)cccc1NC(=O)CSc1sc2c(O)cc(=O)[nH]c2c1C#N	6.14%
COc1ccc(-c2ccc(C(=O)NCc3ccncc3)c3occc23)c(C)c1	46.4% (active)
CCc1ccc2oc(C(=O)NCc3ccncc3)c(C)c2c1	6.18%
O=[N+]([O-])c1cnccc1Nc1ccc(Cl)cc1	18.9%
O=C(Nc1cc(C(F)(F)F)cc(C(F)(F)F)c1)O[C@@H]1c2ccccc2[C@@H]2Cc3csc[n+]3[C@H]12	4.96%
O=C(c1ccccc1)N(NC(=O)C(O)(c1ccccc1)c1ccccc1)c1cccc(F)c1	30.2%
Clc1ccccc1-c1nnc2sc(-c3ccncc3)nn12	3.81%
Cc1ccc[n+](CC(=O)Nc2ccc([N+](=O)[O-])cc2)c1	-13.3%
Oc1ccccc1-c1nc(NCC2CCCO2)c2ccccc2n1 (stereo not given)	-8%
O=C(CN(Cc1ccccc1)C(=O)CCl)c1cccc(Br)c1	-1.2%
O=C(NCc1cccnc1)c1cccc2c1C(=O)N(C1CCCCC1)C2	-8.24%
O=C(Nc1ccc(Cc2ccncc2)cc1)c1cc(F)c(F)cc1Cl	10.3%
COc1ccc(C2=CC(=O)CC(C)(C)C2)cc1OC	11.7%
CCn1c2ccccc2c2cc(/C=N/n3cnnc3)ccc21	10.1%

Compound	inhibition
O=C(Cc1c(F)cccc1Cl)Nc1ccncc1	-7.58%
COc1ccccc1NC(=O)c1ccc(NC(=O)COC(=O)C(C)C)cc1	-39.4%
Cc1ccc(NC(=O)CSc2sc3c(O)cc(=O)[nH]c3c2C#N)c(F)c1	-9.48%
O=C1C(Cl)=C(N2CCOCC2)C(=O)N1c1ccc(Br)cc1	4.3%
Cc1ccc2c(c1)Oc1ccc(NC(=O)CCl)cc1C(=O)N2	16.8%
Cc1cccc(NC(=O)CSc2nnc([C@@H]3CCCN3C(=O)OC(C)(C)C)o2)c1C	-39.9%
CCc1cc(=O)oc2c(C)c(OCC(=O)NCCCN3CCOCC3)ccc12	2.03%
O=C1C(=C(I)I)c2ccccc2-c2ccccc21	-39.2%
CS(=O)(=O)N1CCCC(c2nc(-c3ccc(S(=O)(=O)NCc4ccccc4)cc3)no2)C1 (stereo not given)	37.8% (active)
Cc1ccc(Cl)cc1N1CCN(C(=O)C(C)n2ncn3cccc3c2=O)CC1 (stereo not given)	2.84%
Cc1sc2ncnc(NCCc3ccc(S(N)(=O)=O)cc3)c2c1C	50% (active)
CCOC(=O)N1CCc2cc(OC)c(OC)c3c2c1cc1cc(OC)c(OC)cc13	-28.7%
S=C1Cc2ccccc2N1	53.3% (active)
CCC1(C)OC(=O)N2CCc3c(C)[nH]c4c(C)ccc(c34)C21C (stereo not given)	12.7%
COc1ccccc1Cc1c(-c2ccc(OC)c(OC)c2)nc2c3ccccc3ccn12	-1.36%
O=[N+]([O-])c1ccc(N2CCCC2)nc1N1CCCC1	-3.67%
O=C(Nc1cc(Cl)ccc1-n1cncn1)c1ccc([N+](=O)[O-])s1	-10.3%
Oc1ccc2ccccc2c1C=NCc1ccccc1	3.34%
O=C(CN1C(=O)NC2(CCCC2)C1=O)NCCc1ccc(F)cc1	5.08%
Cc1onc(NC(=O)c2ccc([N+](=O)[O-])o2)c1Br	-9.49%

— PubChem BioAssay
